# Screens as filed in PubChem BioAssay.
# Most compounds without a hit are left out; they make up all but 3.8% or so of the library.
# ERa coact pot = ER-alpha (human) coactivator binding potentiation; P03372; TR-FRET ERalpha-LBD/SRC-Cy5 coactivator binding, 2 h; 100 = basal binding, no effect; coactivator binding (% of control), % at 25.6 µM; hit rate 1.3% among 86,000; AID 639; in the data active = activity above about 200%;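 note: binding measured in presence of low estradiol as agonist stimulus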
# ERa coact inh = ER-alpha (human) coactivator binding inhibition; P03372; TR-FRET ER-alpha LBD / SRC-1 peptide, estradiol-bound; inhibition, % at 25.6 µM; hit rate 1.7% among 86,000; in the data active = inhibition above about 50%
# ERb coact inh = blocks coactivator binding to human estrogen receptor beta. TR-FRET ER-beta LBD / SRC1-Cy5 peptide binding; receptor agonist-loaded with 1 µM estradiol. hit rate 1.3% among 86,000. AID 633. inhibition, % at 25.6 µM. Q92731;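 active = compounds whose percent inhibition of the receptor-coactivator binding signal exceeds about 50% in the single-dose screen, limit read from the data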
# MT1-MMP txn act = MT1-MMP promoter transcription activation; HT1080 MT1-MMP promoter luciferase reporter, luminescence, overnight; active compounds read high; activation factor at 10 µM; hit rate 0.16% among 86,000;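 active = activation factor of at least 2 for MT1-MMP transcription at 10 µM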
# DAT uptake mod = human DAT dopamine uptake with cocaine, either direction; Q01959; LLC-PK1 hDAT cells, [14C]-dopamine uptake with cocaine IC80; actives deviate in either direction; B-score at 10 µM; hit rate 1.3% among 110,000; AID 449768;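 active = Z score or B-score, a plate-position-corrected score, falls beyond the plate's 99.7% confidence bounds, in either direction; inactive = both scores lie inside the 99.7% bounds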
# Target sequence (Q01959 whole entry, looked up): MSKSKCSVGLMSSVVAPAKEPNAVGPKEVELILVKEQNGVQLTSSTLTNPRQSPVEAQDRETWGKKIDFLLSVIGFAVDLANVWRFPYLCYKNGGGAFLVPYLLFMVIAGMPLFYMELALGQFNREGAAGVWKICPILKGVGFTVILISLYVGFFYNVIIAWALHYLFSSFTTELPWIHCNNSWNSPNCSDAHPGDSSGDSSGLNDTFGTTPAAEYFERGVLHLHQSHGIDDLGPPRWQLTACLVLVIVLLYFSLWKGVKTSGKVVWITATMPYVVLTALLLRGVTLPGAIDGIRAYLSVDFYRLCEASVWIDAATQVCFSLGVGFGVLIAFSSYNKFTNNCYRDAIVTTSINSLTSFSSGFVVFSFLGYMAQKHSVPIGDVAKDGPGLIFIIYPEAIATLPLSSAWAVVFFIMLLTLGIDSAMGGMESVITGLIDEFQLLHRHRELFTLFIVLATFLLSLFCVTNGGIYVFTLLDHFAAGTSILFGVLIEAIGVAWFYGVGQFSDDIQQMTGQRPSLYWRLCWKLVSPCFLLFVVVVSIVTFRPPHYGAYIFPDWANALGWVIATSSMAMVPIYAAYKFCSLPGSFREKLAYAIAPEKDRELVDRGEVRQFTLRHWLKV
# Numbers stand for hits; 0 = inactive; - = no result given; [ ] = remark or other dose.
SMILES,ERa coact pot,ERa coact inh,ERb coact inh,MT1-MMP txn act,DAT uptake mod
CC(=O)Nc1cccc(NC(=O)CCc2ccccc2)c1,0,0,0,0,0
Cc1ccc2oc(-c3cccc(NC(=S)NC(=O)/C=C/c4ccco4)c3)nc2c1,-,-,-,-,0
CCOc1ccc(CN(C(=O)c2ccco2)C2CCS(=O)(=O)C2)cc1 (stereo not drawn),0,0,0,0,0
O=C(OCn1ncc(Cl)c(Cl)c1=O)c1cccc(C(F)(F)F)c1,-,-,-,-,0
Cc1ccccc1NC(=O)Cn1cnc2c1c(=O)n(C)c(=O)n2C,0,0,62.5,0,0
c1csc(-c2nn3c(C4COc5ccccc5O4)nnc3s2)c1 (stereo not drawn),0,0,0,0,0
COc1ccc(C)cc1-n1nnnc1SCC(=O)c1ccc2c(c1)OCCO2,233,0,0,0,-
CCOC(=O)N1CCC(NC(=O)c2ccc3snnc3c2)CC1,0,0,0,0,2.76
CC1=C(C(=O)OCCOc2ccccc2)C(c2ccc(C)o2)C2=C(CC(C)(C)CC2=O)N1 (stereo not drawn),0,0,0,0,3.7
CCOc1cccc(C(=O)Nc2ccc(N3CCN(S(C)(=O)=O)CC3)cc2)c1,0,0,0,0,0
CCCCSc1cnn(-c2ccccc2)c(=O)c1SCCCC,202.0,0,0,0,0
O=C1NC2(CCCC2)N=C1c1ccc(F)cc1,0,0,0,0,-8
O=C1C2C(c3ccccc3)CC=CC2[C@H](c2cccc([N+](=O)[O-])c2)N1Cc1ccccc1 (stereo partly drawn),-,-,-,-,0
CN(C)CCCNS(=O)(=O)c1ccc(Oc2ncc(C(F)(F)F)cc2Cl)cc1,-,-,-,-,0
CC(NC(=O)Nc1cccc([N+](=O)[O-])c1)(C(F)(F)F)C(F)(F)F,-,-,-,-,-3.02
CC[C@H](C)C(C(=O)N1CCN(C(=O)OC(C)(C)C)CC1)n1cc(C(Cc2ccc(O)cc2)NC(=O)OC(C)(C)C)nn1 (stereo partly drawn),-,-,-,-,0
Cc1ccc(OCC(=O)N2CCN(c3nnc(-c4ccccc4)c4ccccc34)CC2)cc1,0,0,0,0,3
CC(=O)N1CC=CC1(CC(C)C)C(=O)O (stereo not drawn),-,-,-,0,-
CCOc1ccc2nc(NC(=O)CCC(=O)c3cccs3)sc2c1,0,60[fluorescence artefact?],51,-,0
CC1(C)CC(=O)C/C(=N/NC(=O)CCCOc2ccc(Cl)cc2Cl)C1,-,-,-,-,0
Cc1ccc(C2NC(=O)c3c(sc4c3CCN(C)C4)N2)s1 (stereo not drawn),0,54[fluorescence artefact?],0,0,0
Cc1nc2c(ccc3nc(NC(=O)c4ccc(S(=O)(=O)N(C)C)cc4)sc32)s1,241[fluorescence artefact?],0,0,0,0
COc1ccc(OC)c(S(=O)(=O)NCc2csc(-c3ccccc3)n2)c1,0,0,0,0,2.4
O=c1cc(-c2ccccc2Cl)oc2c(NS(=O)(=O)c3ccccc3OC(F)(F)F)ccc(O)c12,-,-,-,-,0
N#Cc1cc(Oc2cccnc2)c(Oc2cccnc2)cc1C#N,0,0,61[fluorescence artefact?],0,0
SMILES,ERa coact pot,ERa coact inh,ERb coact inh,MT1-MMP txn act,DAT uptake mod
COc1ccc(-n2nnnc2SCC(=O)NCc2ccco2)cc1OC,0,0,0,0,0
CCn1c(O)c(C2=NCCCC2)c2ccccc21,0,0,0,0,0
Cc1ccc(CNC(=O)[C@H](C)[C@@H]2C[C@@]2(C)[C@@H](NC(=O)OCc2ccccc2)c2ccccc2)o1,-,-,-,0,-
CCCCCCN=CC1=C(O)C(C(=O)OC)C(C)(C)CC1=O (stereo not drawn),0,0,60,-,0
S=C1NC[C@H](CC2CCCCC2)N1CCCCC1CCCCC1,-,-,-,-,0
O=C(Nc1nc(-c2ccccn2)cs1)C1CC1,0,0,0,0,0
Clc1cccc(-c2ccc(/C=N/n3cnnc3)o2)c1Cl,0,51[fluorescence artefact?],0,0,0
COc1cccc(C(=O)N(Cc2ccc(N(C)C)cc2)C2CCS(=O)(=O)C2)c1 (stereo not drawn),0,0,0,0,2.6
O=C(NCc1nc2ccccc2[nH]1)C1=C[C@@H](c2ccc(Br)cc2)C[C@@H](OCCCCO)O1,-,-,-,-,0
COc1cccc2cc(C(=O)Nc3cccnc3N3CCOCC3)c(=O)oc12,289,0,0,0,0
CCOC(=O)N1CCN(c2ncnc3c2oc2nc(C(C)C)c4c(c23)CCC4)CC1,312[fluorescence artefact?],0,0,0,0
CC1(C)Cc2ccccc2C(=O)N1,0,0,0,0,0
